Assay results from PubChem BioAssay (Tox21).
Inconclusive results are not listed. Activity calls are given as the source filed them. Unless noted, the call rests on the fitted dose curve; in most records, active means well fitted curve in the direction sought with a large enough effect in the repeat runs; inconclusive means weak or mixed curves; inactive means flat fitted curve, though single readings scatter.

Key:
[1] = qHTS assay to test for compound auto fluorescence at 535 nm (green) in HEK293 cells (AID 720680)
[2] = qHTS assay to test for compound auto fluorescence at 460 nm (blue) in HEK293 cell free culture (AID 720681)
In short: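 Test compounds were pinned into cell-free culture medium (DMEM with 10% FBS) and fluorescence was read directly at Ex/Em 405/460 nm. Signals were expressed as fluorescence equivalents of triamterene, with DMSO vehicle as control.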

[3] = qHTS assay to test for compound auto fluorescence at 535 nm (green) in HEK293 cell free culture (AID 720682)
In short: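 Fluorescein serves as the green reference fluorophore; each compound's intrinsic emission at 535 nm (excitation 485 nm) is reported as an equivalent amount of that dye, measured in serum-containing DMEM without cells.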

[4] = qHTS assay to test for compound auto fluorescence at 590 nm (red) in HEK293 cell free culture (AID 720683)
In short: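 Tox21 10K library compounds were pinned into cell-free DMEM with 10% FBS and fluorescence was read at excitation 540 nm. Activity is expressed as Rose Bengal sodium equivalency.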

[5] = qHTS assay to test for compound auto fluorescence at 590 nm (red) in HepG2 cell free culture (AID 720684)
In short: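 Readout: intrinsic compound fluorescence at 590 nm emission after 540 nm excitation, scaled to Rose Bengal sodium. Matrix was cell-free MEM with 10% FBS; DMSO vehicle wells served as control.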

[6] = qHTS assay to test for compound auto fluorescence at 460 nm (blue) in HepG2 cell free culture (AID 720685)
In short: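 Cell-free plates of MEM plus 10% FBS received 23 nL compound or DMSO vehicle; blue-channel (405/460 nm) intensity scored against triamterene as reference fluorophore.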

[7] = qHTS assay to test for compound auto fluorescence at 535 nm (green) in HepG2 cell free culture (AID 720686)
[8] = target: Glucocorticoid receptor (Homo sapiens) (UniProt P04150); assay: qHTS assay to identify small molecule agonists of the glucocorticoid receptor (GR) signaling pathway (AID 720691; active means well fitted activation curve with a large enough effect in the signal ratio in the repeat runs, not every such curve was filed as active; the % refers to the signal ratio)
In short: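 Measures GR pathway activation through a GRE-beta-lactamase reporter stably integrated in HeLa cells, with 18 h compound treatment at 37 C and fluorescence detection using a FRET substrate.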

[9] = qHTS assay to test for compound auto fluorescence at 460 nm (blue) in HepG2 cells (AID 720687)
In short: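 Cells (2,000/well in MEM with 10% FBS) attached overnight at 37 C, then were exposed to compound or DMSO for 1 hr at 37 C, 5% CO2. Fluorescence read at Ex/Em 405/460 nm, expressed as triamterene-equivalent signal.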

[10] = target: Glucocorticoid receptor (Homo sapiens) (UniProt P04150); assay: qHTS assay to identify small molecule antagonists of the glucocorticoid receptor (GR) signaling pathway (AID 720692; active means well fitted inhibition curve with a large enough effect in the signal ratio in the repeat runs, not every such curve was filed as active; the % refers to the signal ratio; further: potency means the concentration at half of the fitted maximal effect)
In short: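 Tox21 10K library screened in concentration-response for blockade of dexamethasone (5 nM final)-induced GRE-bla reporter activity in HeLa cells; 18 h treatment, fluorescence read.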

Measured: Potency

Sequence of Glucocorticoid receptor (Homo sapiens) (P04150 whole entry, looked up): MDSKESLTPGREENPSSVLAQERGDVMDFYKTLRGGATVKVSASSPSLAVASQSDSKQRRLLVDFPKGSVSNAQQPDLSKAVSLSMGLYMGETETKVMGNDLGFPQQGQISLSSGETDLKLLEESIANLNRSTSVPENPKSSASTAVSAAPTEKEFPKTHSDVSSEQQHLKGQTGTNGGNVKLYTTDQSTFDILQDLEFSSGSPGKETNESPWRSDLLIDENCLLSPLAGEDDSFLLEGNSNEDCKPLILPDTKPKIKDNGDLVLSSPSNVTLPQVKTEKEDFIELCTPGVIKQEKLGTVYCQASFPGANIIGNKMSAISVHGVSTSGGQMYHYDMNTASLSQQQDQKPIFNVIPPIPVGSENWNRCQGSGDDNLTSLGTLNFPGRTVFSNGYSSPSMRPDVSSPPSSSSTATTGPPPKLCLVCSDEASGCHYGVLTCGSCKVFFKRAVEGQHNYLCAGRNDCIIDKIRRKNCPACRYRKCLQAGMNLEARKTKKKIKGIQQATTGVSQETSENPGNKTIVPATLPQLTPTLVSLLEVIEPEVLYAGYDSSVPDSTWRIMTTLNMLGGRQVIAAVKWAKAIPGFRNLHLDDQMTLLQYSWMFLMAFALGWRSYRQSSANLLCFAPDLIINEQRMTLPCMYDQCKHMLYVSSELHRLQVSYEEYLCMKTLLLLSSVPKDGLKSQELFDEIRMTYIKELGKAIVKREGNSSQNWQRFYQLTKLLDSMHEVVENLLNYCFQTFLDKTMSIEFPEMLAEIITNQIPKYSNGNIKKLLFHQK

CCBr
not listed: [9] | [10]
inactive: all other assays above

ClP(Cl)(Cl)(Cl)Cl
inactive: all assays above

II
not listed: [9]
inactive: all other assays above

CN(C)c1ccc(N(C)C)cc1
not listed: [9] | [10]
inactive: all other assays above

CCCCCCCCCC(=O)O[C@H]1CC[C@H]2[C@@H]3CCC4=CC(=O)CC[C@@H]4[C@H]3CC[C@]12C
active: [10] 9.52 µM
not listed: [8]
inactive: all other assays above

C=CC(=O)NCNC(=O)C=C
not listed: [9] | [10]
inactive: all other assays above

N#Cc1ccc(Cl)cc1
not listed: [9]
inactive: all other assays above

CCCCC(CC)COP(=O)(Oc1ccccc1)Oc1ccccc1 (stereo not given)
not listed: [5]
inactive: all other assays above

O=C(OC1CCCCC1)c1ccccc1C(=O)OC1CCCCC1
not listed: [5] | [10]
inactive: all other assays above

O=C(NCc1cccnc1)Nc1ccc([N+](=O)[O-])cc1
not listed: [5] | [8] | [10]
inactive: all other assays above
